Source: PubChem BioAssay (NCI)
Values joined by “and” are separate entries in the source; they are usually repeats but may differ in a detail not shown here. Identical values can stand only once. The panel holds about 83,000 compounds, 20% with a hit somewhere; the sample as a whole holds those more often.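 In brief: 96-well plates, 48 h treatment, single concentration, percent growth endpoint.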 Active and inactive are the calls of the source. Rule for the calls: active = growth percent below 10; inactive = the rest.

Legend:
Experiment in all cases: NCI-60 one-dose screen, 48 h (100 = growth as untreated, 0 = no growth, -100 = all killed)
SR leukemia = tested on: SR leukemia
RPMI-8226 leukemia = tested on: RPMI-8226 leukemia
OVCAR-8 ovarian = tested on: OVCAR-8 ovarian
OVCAR-5 ovarian = tested on: OVCAR-5 ovarian
OVCAR-4 ovarian = tested on: OVCAR-4 ovarian
IGROV1 ovarian = tested on: IGROV1 ovarian
OVCAR-3 ovarian = tested on: OVCAR-3 ovarian
HS 578T breast = tested on: HS 578T breast
NCI/ADR-RES ovarian = tested on: NCI/ADR-RES ovarian
T-47D breast = tested on: T-47D breast
BT-549 breast = tested on: BT-549 breast
MDA-MB-435 melanoma = tested on: MDA-MB-435 melanoma
SW-620 colon = tested on: SW-620 colon
MCF7 breast = tested on: MCF7 breast
HCT-116 colon = tested on: HCT-116 colon
HCC-2998 colon = tested on: HCC-2998 colon
KM12 colon = tested on: KM12 colon
SK-OV-3 ovarian = tested on: SK-OV-3 ovarian

Measured: growth

COc1ccc(C(=O)/C=C/c2ccc(OCc3cccc(C(F)(F)F)c3)c(OC)c2)cc1OC
inactive: SR leukemia; 10 µM 36.8% | RPMI-8226 leukemia; 10 µM 29.7% | OVCAR-8 ovarian; 10 µM 67.1% | OVCAR-5 ovarian; 10 µM 109% | OVCAR-5 ovarian; 100 µM 51.5% | OVCAR-4 ovarian; 10 µM 74.9% | OVCAR-4 ovarian; 100 µM 20.3% | IGROV1 ovarian; 10 µM 93.6% | OVCAR-3 ovarian; 10 µM 79.8% | HS 578T breast; 10 µM 98.2% | HS 578T breast; 100 µM 11.6% | NCI/ADR-RES ovarian; 10 µM 71.4% | T-47D breast; 10 µM 54.2% | T-47D breast; 100 µM 11.3% | BT-549 breast; 10 µM 95.2% | MDA-MB-435 melanoma; 10 µM 86.3% | MDA-MB-435 melanoma; 100 µM 12% | SW-620 colon; 10 µM 59.1% | MCF7 breast; 10 µM 40% | HCT-116 colon; 10 µM 52.3% | HCC-2998 colon; 10 µM 105% | HCC-2998 colon; 100 µM 10.8% | KM12 colon; 10 µM 72.5% | KM12 colon; 100 µM 12.4%
active: SR leukemia; 100 µM 5.42% | RPMI-8226 leukemia; 100 µM -0.397% | OVCAR-8 ovarian; 100 µM 4.75% | IGROV1 ovarian; 100 µM 5.18% | OVCAR-3 ovarian; 100 µM -10.3% | NCI/ADR-RES ovarian; 100 µM -6.47% | BT-549 breast; 100 µM -41.3% | SW-620 colon; 100 µM 6.75% | MCF7 breast; 100 µM 6.42% | HCT-116 colon; 100 µM 3.91%

COC(=O)c1c2c(c(C)[n+]([O-])c1C)C(=O)C(NCCN1CCOCC1)=CC2=O
active: OVCAR-3 ovarian; 10 µM unless noted 5.12%
inactive: SR leukemia; 10 µM unless noted 66.9% | RPMI-8226 leukemia; 10 µM unless noted 91.9% | OVCAR-8 ovarian; 10 µM unless noted 61.7% | OVCAR-5 ovarian; 10 µM unless noted 89.1% | OVCAR-4 ovarian; 10 µM unless noted 35.4% | SK-OV-3 ovarian; 10 µM unless noted 103% | IGROV1 ovarian; 10 µM unless noted 63.4% | HS 578T breast; 10 µM unless noted 101% | NCI/ADR-RES ovarian; 10 µM unless noted 91.7% | T-47D breast; 10 µM unless noted 80.6% | BT-549 breast; 10 µM unless noted 91.4% | MDA-MB-435 melanoma; 10 µM unless noted 49.9% | SW-620 colon; 10 µM unless noted 64.3% | MCF7 breast; 10 µM unless noted 55.9% | HCT-116 colon; 10 µM unless noted 28.3% | HCC-2998 colon; 10 µM unless noted 74.1%

CCOc1ccccc1NC(=O)c1cc2ccccc2cc1O
inactive: SR leukemia; 10 µM unless noted 45.5% | RPMI-8226 leukemia; 10 µM unless noted 25.8% | OVCAR-8 ovarian; 10 µM unless noted 52% | OVCAR-5 ovarian; 10 µM unless noted 114% | OVCAR-4 ovarian; 10 µM unless noted 61% | SK-OV-3 ovarian; 10 µM unless noted 81.3% | IGROV1 ovarian; 10 µM unless noted 60.3% | OVCAR-3 ovarian; 10 µM unless noted 18.2% | HS 578T breast; 10 µM unless noted 51.6% | NCI/ADR-RES ovarian; 10 µM unless noted 28.7% | T-47D breast; 10 µM unless noted 51.7% | BT-549 breast; 10 µM unless noted 85% | MDA-MB-435 melanoma; 10 µM unless noted 49.4% | SW-620 colon; 10 µM unless noted 64.7% | MCF7 breast; 10 µM unless noted 70.3% | HCT-116 colon; 10 µM unless noted 31.9% | HCC-2998 colon; 10 µM unless noted 76.3%

COC(=O)/C=C1/SC(N2N=C(c3cccs3)CC2c2ccc(F)cc2)=NC1=O (configuration not stated)
inactive: OVCAR-8 ovarian; 10 µM unless noted 44.1% | OVCAR-5 ovarian; 10 µM unless noted 79.1% | OVCAR-4 ovarian; 10 µM unless noted 84.8% | SK-OV-3 ovarian; 10 µM unless noted 89.2% | IGROV1 ovarian; 10 µM unless noted 32.3% | OVCAR-3 ovarian; 10 µM unless noted 11.5% | HS 578T breast; 10 µM unless noted 84.6% | NCI/ADR-RES ovarian; 10 µM unless noted 51.9% | T-47D breast; 10 µM unless noted 38.9% | BT-549 breast; 10 µM unless noted 66.1% | MDA-MB-435 melanoma; 10 µM unless noted 43.2% | MCF7 breast; 10 µM unless noted 10.1% | HCC-2998 colon; 10 µM unless noted 33.7% | KM12 colon; 10 µM unless noted 30.5%
active: SR leukemia; 10 µM unless noted 7.77% | RPMI-8226 leukemia; 10 µM unless noted -24.2% | SW-620 colon; 10 µM unless noted 3.45% | HCT-116 colon; 10 µM unless noted -15.3%

CC(=O)/C=C/c1ccc(OCc2ccc(C(C)(C)C)cc2)cc1
active: RPMI-8226 leukemia; 100 µM 0.803% | NCI/ADR-RES ovarian; 100 µM 7.42% | T-47D breast; 100 µM 5.88%
inactive: SR leukemia; 10 µM 65.9% | SR leukemia; 100 µM 29.5% | RPMI-8226 leukemia; 10 µM 67.6% | OVCAR-8 ovarian; 10 µM 90.5% | OVCAR-8 ovarian; 100 µM 23.2% | OVCAR-5 ovarian; 10 µM 89% | OVCAR-5 ovarian; 100 µM 37.6% | OVCAR-4 ovarian; 10 µM 74% | OVCAR-4 ovarian; 100 µM 33.8% | SK-OV-3 ovarian; 10 µM 77.8% | SK-OV-3 ovarian; 100 µM 39.5% | IGROV1 ovarian; 10 µM 98.6% | IGROV1 ovarian; 100 µM 81.6% | OVCAR-3 ovarian; 10 µM 94.6% | OVCAR-3 ovarian; 100 µM 47.1% | HS 578T breast; 10 µM 75.5% | HS 578T breast; 100 µM 10.3% | NCI/ADR-RES ovarian; 10 µM 81.1% | T-47D breast; 10 µM 52.8% | BT-549 breast; 10 µM 103% | BT-549 breast; 100 µM 21.3% | MDA-MB-435 melanoma; 10 µM 78.4% | MDA-MB-435 melanoma; 100 µM 39.5% | SW-620 colon; 10 µM 72.1% | SW-620 colon; 100 µM 38.6% | MCF7 breast; 10 µM 66.6% | MCF7 breast; 100 µM 41.8% | HCT-116 colon; 10 µM 68.9% | HCT-116 colon; 100 µM 25.3% | HCC-2998 colon; 10 µM 92.1% | HCC-2998 colon; 100 µM 86.8% | KM12 colon; 10 µM 82.9% | KM12 colon; 100 µM 32.1%

COc1ccccc1/C=C/C(=O)/C=C/c1ccccc1OC
16.2% (inactive) and 7.78% (active): SR leukemia; 10 µM unless noted
5.62% (active) and 17.9% (inactive): MCF7 breast; 10 µM unless noted
5.47% (active) and 14.6% (inactive): SK-OV-3 ovarian; 10 µM unless noted
active: RPMI-8226 leukemia; 10 µM unless noted 7.24% and 1.3% | OVCAR-5 ovarian; 10 µM unless noted -15.7% and -6.94% | IGROV1 ovarian; 10 µM unless noted -53.8% and -46.1% | OVCAR-3 ovarian; 10 µM unless noted -29.1% and -36.7% | T-47D breast; 10 µM unless noted -41.1% and 4.16% | BT-549 breast; 10 µM unless noted -51.9% and -30.6% | MDA-MB-435 melanoma; 10 µM unless noted -30.8% | SW-620 colon; 10 µM unless noted -27.1% and -20% | HCT-116 colon; 10 µM unless noted -81.7% and -87.1% | HCC-2998 colon; 10 µM unless noted -84% and 2.03% | KM12 colon; 10 µM unless noted -60% and -45.2%
-0.48% (active) and 50.4% (inactive): HS 578T breast; 10 µM unless noted
-2.31% (active) and 18.6% (inactive): NCI/ADR-RES ovarian; 10 µM unless noted
-25.9% (active) and 16.5% (inactive): OVCAR-8 ovarian; 10 µM unless noted
inactive: OVCAR-4 ovarian; 10 µM unless noted 20.6% and 13%

O=C1CCCCN1CCCCC#Cc1cccc(C#Cc2cccnc2)c1
inactive: RPMI-8226 leukemia; 10 µM unless noted 49.7% | OVCAR-8 ovarian; 10 µM unless noted 89.2% | OVCAR-5 ovarian; 10 µM unless noted 101% | OVCAR-4 ovarian; 10 µM unless noted 93.8% | SK-OV-3 ovarian; 10 µM unless noted 109% | IGROV1 ovarian; 10 µM unless noted 79.4% | OVCAR-3 ovarian; 10 µM unless noted 89.7% | HS 578T breast; 10 µM unless noted 88% | NCI/ADR-RES ovarian; 10 µM unless noted 72.7% | T-47D breast; 10 µM unless noted 84.1% | BT-549 breast; 10 µM unless noted 265% | MDA-MB-435 melanoma; 10 µM unless noted 84.6% | SW-620 colon; 10 µM unless noted 101% | MCF7 breast; 10 µM unless noted 101% | HCT-116 colon; 10 µM unless noted 141% and 39.7% | HCC-2998 colon; 10 µM unless noted 77.2%
active: SR leukemia; 10 µM unless noted -46.3%
